# Laboratory results: PMC7862700, “An all-to-all approach to the identification of sequence-specific readers for epigenetic DNA modifications on cytosine”
# Key:
# Test in all cases: DAPPL (digital affinity profiling via proximity ligation, sequencing); 10 mM Tris-HCl pH 7.5, 50 mM NaCl, 1 mM DTT, 4% glycerol, room temperature, 30 min; GST-TFs on glutathione beads, 16-mer random dsDNA library, 0.1% formaldehyde crosslink after washing; high values mean tight binding
# Details in all cases: protein: recombinant; tags: N-terminal GST; dsDNA, one strand shown
# [1] = target: ETV1 (Homo sapiens, UniProt P50549 1-477)
# Chain of ETV1 (P50549 whole entry, the tested form may be a part): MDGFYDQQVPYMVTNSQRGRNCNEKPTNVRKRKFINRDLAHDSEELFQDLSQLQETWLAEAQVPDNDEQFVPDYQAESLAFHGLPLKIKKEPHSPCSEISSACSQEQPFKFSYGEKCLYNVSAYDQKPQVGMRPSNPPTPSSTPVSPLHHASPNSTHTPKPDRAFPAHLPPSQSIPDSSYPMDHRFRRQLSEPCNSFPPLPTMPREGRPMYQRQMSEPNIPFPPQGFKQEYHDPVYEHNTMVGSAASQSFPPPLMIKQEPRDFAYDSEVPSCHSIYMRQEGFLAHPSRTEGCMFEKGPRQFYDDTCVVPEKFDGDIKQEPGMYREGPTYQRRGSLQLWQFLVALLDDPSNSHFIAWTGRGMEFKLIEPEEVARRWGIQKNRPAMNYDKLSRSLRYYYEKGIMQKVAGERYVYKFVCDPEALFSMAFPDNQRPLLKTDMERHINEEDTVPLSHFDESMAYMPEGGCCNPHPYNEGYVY
# Method in brief: (§1)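 Each value of binding signal is a hexamer's read frequency for a factor divided by the same hexamer's frequency in the tag-only sample. Barcoded, bead-captured GST fusions of human transcription factors made in yeast were pooled with that sample and incubated with 200 nmole of a random double-stranded 16-mer DNA library in Tris/NaCl/DTT/glycerol buffer at room temperature for 30 min. Washing, 0.1% formaldehyde crosslinking, proximity ligation, PCR and Illumina NextSeq500 sequencing followed.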
# [2] = target: T1, ERF (Homo sapiens, UniProt P50548 1-548)
# T1 sequence: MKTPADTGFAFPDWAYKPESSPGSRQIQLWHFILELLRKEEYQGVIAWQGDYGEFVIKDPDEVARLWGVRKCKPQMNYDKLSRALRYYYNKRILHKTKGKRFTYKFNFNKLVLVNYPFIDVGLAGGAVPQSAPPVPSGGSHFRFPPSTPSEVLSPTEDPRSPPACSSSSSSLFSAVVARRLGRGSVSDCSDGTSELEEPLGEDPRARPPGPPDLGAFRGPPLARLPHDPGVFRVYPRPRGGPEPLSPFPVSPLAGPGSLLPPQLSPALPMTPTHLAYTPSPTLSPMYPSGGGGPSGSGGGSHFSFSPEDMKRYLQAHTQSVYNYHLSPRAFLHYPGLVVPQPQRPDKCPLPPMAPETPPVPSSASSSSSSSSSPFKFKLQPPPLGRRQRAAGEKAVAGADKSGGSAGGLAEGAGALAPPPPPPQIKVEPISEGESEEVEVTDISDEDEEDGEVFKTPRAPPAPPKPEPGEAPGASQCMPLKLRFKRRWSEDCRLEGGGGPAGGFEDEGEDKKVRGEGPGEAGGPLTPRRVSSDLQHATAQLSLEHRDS
# Method in brief: as §1
# [3] = target: T2, ETV3L (Homo sapiens, UniProt Q6ZN32 1-361)
# T2 sequence: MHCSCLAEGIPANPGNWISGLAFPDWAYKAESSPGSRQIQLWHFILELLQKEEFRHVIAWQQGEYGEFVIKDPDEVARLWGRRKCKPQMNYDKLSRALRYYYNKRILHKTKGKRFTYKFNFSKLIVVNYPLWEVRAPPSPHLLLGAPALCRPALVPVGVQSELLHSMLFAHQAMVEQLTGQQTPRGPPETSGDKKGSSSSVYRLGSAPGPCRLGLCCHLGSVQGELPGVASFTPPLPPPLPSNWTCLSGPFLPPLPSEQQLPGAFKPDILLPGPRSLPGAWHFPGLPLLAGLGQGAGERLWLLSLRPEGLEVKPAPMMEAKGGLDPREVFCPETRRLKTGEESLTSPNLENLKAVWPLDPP
# Method in brief: as §1
# [4] = target: T3, ETS2 (Homo sapiens, UniProt P15036 1-469)
# T3 sequence: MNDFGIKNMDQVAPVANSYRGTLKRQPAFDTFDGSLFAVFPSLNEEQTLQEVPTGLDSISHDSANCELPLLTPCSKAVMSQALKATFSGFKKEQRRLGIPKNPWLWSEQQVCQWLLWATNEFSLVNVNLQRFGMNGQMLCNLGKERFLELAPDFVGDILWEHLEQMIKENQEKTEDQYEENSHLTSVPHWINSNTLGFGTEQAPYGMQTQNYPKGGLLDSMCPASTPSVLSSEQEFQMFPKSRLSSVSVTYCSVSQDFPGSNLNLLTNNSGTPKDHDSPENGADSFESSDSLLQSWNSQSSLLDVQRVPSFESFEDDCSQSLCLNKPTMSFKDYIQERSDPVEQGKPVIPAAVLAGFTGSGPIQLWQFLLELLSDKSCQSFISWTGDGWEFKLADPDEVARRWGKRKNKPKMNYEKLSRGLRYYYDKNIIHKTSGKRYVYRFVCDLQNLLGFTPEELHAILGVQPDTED
# Method in brief: as §1
# [5] = target: T4, SPDEF (Homo sapiens, UniProt O95238 1-335)
# T4 sequence: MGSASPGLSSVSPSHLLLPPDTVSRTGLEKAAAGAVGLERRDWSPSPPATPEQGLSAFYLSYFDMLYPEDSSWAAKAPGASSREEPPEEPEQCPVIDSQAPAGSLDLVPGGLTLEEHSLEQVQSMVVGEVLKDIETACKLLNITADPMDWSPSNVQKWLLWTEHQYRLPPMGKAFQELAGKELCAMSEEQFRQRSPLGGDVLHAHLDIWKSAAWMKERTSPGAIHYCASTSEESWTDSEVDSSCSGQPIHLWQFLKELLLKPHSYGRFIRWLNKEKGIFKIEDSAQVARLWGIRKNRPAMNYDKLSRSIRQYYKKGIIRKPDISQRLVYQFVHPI
# Method in brief: as §1
# [6] = target: T5, ETV7 (Homo sapiens, UniProt Q9Y603 1-341)
# T5 sequence: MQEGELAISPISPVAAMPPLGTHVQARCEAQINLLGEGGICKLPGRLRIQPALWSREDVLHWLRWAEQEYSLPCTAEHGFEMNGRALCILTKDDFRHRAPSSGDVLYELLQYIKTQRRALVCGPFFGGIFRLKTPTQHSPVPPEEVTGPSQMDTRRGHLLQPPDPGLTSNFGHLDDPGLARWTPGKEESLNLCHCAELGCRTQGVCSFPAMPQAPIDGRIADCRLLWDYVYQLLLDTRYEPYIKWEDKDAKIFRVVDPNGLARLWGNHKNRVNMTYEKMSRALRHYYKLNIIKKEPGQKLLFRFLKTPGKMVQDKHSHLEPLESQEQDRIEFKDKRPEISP
# Method in brief: as §1
# [7] = target: T6, ELF5 (Homo sapiens, UniProt Q9UKW6-2 1-255)
# T6 sequence: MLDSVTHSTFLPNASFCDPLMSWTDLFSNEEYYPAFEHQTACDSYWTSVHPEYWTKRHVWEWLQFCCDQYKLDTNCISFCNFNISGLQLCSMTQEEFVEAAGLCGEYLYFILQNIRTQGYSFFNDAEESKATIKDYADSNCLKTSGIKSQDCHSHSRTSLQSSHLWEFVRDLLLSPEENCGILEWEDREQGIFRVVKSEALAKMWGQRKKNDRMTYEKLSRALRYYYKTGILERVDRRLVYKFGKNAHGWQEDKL
# Method in brief: as §1
# [8] = target: T7, ETV3 (Homo sapiens, UniProt P41162-2 1-143)
# T7 sequence: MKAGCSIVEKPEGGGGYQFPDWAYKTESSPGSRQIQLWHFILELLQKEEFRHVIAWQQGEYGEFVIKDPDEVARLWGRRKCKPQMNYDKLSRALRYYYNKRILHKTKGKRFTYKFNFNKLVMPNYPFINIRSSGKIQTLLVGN
# Method in brief: as §1
# [9] = target: ETV6 (Homo sapiens, UniProt P41212 1-452)
# Chain of ETV6 (P41212 whole entry): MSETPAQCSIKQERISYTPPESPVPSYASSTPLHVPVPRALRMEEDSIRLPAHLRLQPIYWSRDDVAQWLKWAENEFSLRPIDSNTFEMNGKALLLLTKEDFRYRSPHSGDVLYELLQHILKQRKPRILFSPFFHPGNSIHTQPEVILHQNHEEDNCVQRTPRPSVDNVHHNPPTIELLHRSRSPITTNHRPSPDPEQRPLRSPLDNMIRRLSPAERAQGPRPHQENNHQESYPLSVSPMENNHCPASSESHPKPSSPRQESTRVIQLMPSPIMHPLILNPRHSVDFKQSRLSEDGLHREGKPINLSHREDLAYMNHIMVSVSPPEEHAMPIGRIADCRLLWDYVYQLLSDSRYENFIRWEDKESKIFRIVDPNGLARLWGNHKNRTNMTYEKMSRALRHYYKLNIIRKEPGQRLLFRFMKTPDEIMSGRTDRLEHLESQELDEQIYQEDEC
# Method in brief: as §1
sequence,measurement,setting,value
CCGCCT,binding signal,[1],"1.47 fold enrichment (6-mer frequency, TF over GST control)"
same,binding signal,[2],"1.35 fold enrichment (6-mer frequency, TF over GST control)"
same,binding signal,[3],"1.49 fold enrichment (6-mer frequency, TF over GST control)"
same,binding signal,[4],"1.41 fold enrichment (6-mer frequency, TF over GST control)"
same,binding signal,[5],"1.75 fold enrichment (6-mer frequency, TF over GST control)"
same,binding signal,[6],"1.52 fold enrichment (6-mer frequency, TF over GST control)"
same,binding signal,[7],"1.84 fold enrichment (6-mer frequency, TF over GST control)"
same,binding signal,[8],"1.64 fold enrichment (6-mer frequency, TF over GST control)"
same,binding signal,[9],"1.64 fold enrichment (6-mer frequency, TF over GST control)"
